HPGD block = HPGD (human) dehydrogenase inhibition; hit rate 4.3% among 150,000; Potency, µM, for inactives: at the highest dose activity change, negative = inhibition, hits mostly inhibitors; P15428; purified HPGD, NADH fluorescence kinetic, PGE2 substrate; note: potency is the fitted concentration of half-maximal effect
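NADH formation kinetics: reaction with 30 uM PGE2 and 1 mM NAD+ (final), 20 nM enzyme, Tris-HCl pH 8 with Tween 20, after 15 min compound preincubation at room temperature. Fluorescence change, last versus first of five reads.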
ALDH1A1 inh = inhibitors of human aldehyde dehydrogenase 1A1 | Purified ALDH1A1, NADH fluorescence, propionaldehyde substrate | hit rate 7.3% among 220,000 | Potency, µM (series often up to 75.3 µM), inactives show top-dose activity, negative = inhibition, hits mostly inhibitors | P00352 | AID 1030;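 note: potency is the fitted concentration of half-maximal effect; plate controls were no enzyme wells and a reference inhibitor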
JMJD2E inh = inhibitors of human JMJD2E histone demethylase | hit rate 1.6% among 230,000 | JMJD2E catalytic domain, FDH-coupled NADH fluorescence (FDH is formaldehyde dehydrogenase) | Potency, µM (top dose mostly 57.1 µM), without a hit: at the highest dose activity change, negative = inhibition, actives largely listed as inhibitors | B2RXH2;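 note: potency is the fitted concentration of half-maximal effect; 0% = wells with enzyme and -100% = buffer wells without enzyme; nearly all actives have a fitted effect of over 50% in size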
Target sequence (B2RXH2 1-337 limits assumed): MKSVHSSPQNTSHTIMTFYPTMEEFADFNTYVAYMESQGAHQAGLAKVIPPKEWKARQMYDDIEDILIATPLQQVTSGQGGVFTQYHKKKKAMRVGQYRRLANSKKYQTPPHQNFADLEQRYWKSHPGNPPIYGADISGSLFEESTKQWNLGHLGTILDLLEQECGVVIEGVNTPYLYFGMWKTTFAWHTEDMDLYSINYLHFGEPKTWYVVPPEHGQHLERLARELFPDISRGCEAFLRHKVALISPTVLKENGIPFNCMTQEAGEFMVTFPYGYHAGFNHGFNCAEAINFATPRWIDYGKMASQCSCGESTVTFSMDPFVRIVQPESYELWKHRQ
PNC assembly inh = blocks assembly of the perinucleolar compartment; activity change (PNC), negative = inhibition, % at 10 µM; hit rate 3.1% among 140,000; AID 2417; PC3M PTB-GFP, PNC prevalence imaging, 16 h; hits give low values;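 active = readout at or below -70, meaning at least 70% loss of cells showing the perinucleolar compartment, a nuclear body marking cancer cells; inconclusive = readout between -30 and a set limit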;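 note: plate controls were DMSO wells for no effect and camptothecin positive control wells for full effect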
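Read-out is percentage of cells bearing a perinucleolar compartment, from automated 20x imaging of fixed, Hoechst-stained PC3M PTB-GFP cells. Cells were seeded 4 h, then exposed 16 h to compound (23 nl of library stock) in duplicate plates.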
* hit, by the source's call; ? = inconclusive; / = no result shown; ! = a repeat was not active; [ ] = dose if it differs, or a comment. A selection: hits, their analogues and other compounds. The true share with any hit is near 11%. Unless noted, calls come from the whole dose curve; as a rule, active = well fitted inhibition curve with a large enough effect (not every such curve was filed as active); inconclusive = small, poorly fitted or top-dose-only effect, or another doubt; inactive = no such curve, though single readings can be large or run the other way. Unless noted, % is set by controls: 0 for no effect and ±100 for the full control effect.

SMILES	HPGD block	ALDH1A1 inh	JMJD2E inh	PNC assembly inh
O=C1CC(c2ccc(F)cc2)Cc2nc(N3CCc4ccccc43)ncc21 (stereo not given)	?	?	?	16
Cc1ccc(F)cc1NCC(=O)Nc1ccc(Cl)cc1F	/	-3%	13%	36
CCOC(=O)c1c(C)oc2c1c1c(c3ccccc32)OCN(CCCC(=O)O)C1	/	7.9µM*	10µM*	/
CCOC(=O)c1c(C)n(C)c2ccc(OC)c(NC(=O)CN3CCN(C(=O)c4ccco4)CC3)c12	-10%	7.9µM*	-13%	-11
N=C(N)SCCSC(=N)N	-12%	10%[13.5 µM]	/	/
Cc1ccc(C(NC(=O)N2CCCCC2)=C(Cl)Cl)cc1F	-14%	0.11µM*	6%	-6
Cc1[nH]c2ccccc2c1C(=O)CN1CCN(C2CCCCC2)CC1	-8%	13µM*	-9%	?
Cc1ccc(CNc2oc(C)nc2C#N)cc1	/	10%	-9%	-85*
CCC(C)NC(=O)NCc1ccccc1F (stereo not given)	/	7%	-1%	/
CCN(CC)c1ccc(/C=C(\C#N)C(N)=O)cc1	/	32µM*	-4%	/
Cc1c(C(=O)N/N=C/c2cccs2)nc2ccccn12	?	7%	-8%	12
CC(C)c1ccc(C2CC(=O)N3CN(Cc4ccco4)CSC3=C2C#N)cc1 (stereo not given)	16µM*	14µM*	-23%	-16
O=C(Oc1c(Br)cc(C(=S)N2CCOCC2)cc1Br)c1ccc(Cl)cc1	16µM*	6.3µM*	1%	36
CCOc1ccc(C(=O)NCCCn2ccnc2)cc1	-2%	12%	6%	-12
C=C(C)C(=O)Nc1cccc(C2=NOC3(C2)C[C@H](C(N)=O)N(C(=O)COc2ccc(Cl)cc2)C3)c1 (stereo not given in full)	/	/	-11%	/
COc1cc(/C(C)=N/NC(=O)CSc2nncn2C)ccc1OCc1ccccc1Cl	-22%	5µM*	3%	-8
CNC(=O)/C(C#N)=C/c1ccc(-c2ccc(OC)cc2[N+](=O)[O-])o1	7.1µM*	0%	1%	15
CC(NS(=O)(=O)c1ccc(Br)cc1)C(=O)NCCc1ccccc1 (stereo not given)	/	-14%	-3%	11
O=C(c1ccc(N2CCOCC2)cc1[N+](=O)[O-])N1CCOCC1	/	6%	-14%	/
Cc1c(-c2ccccc2)nc2ccccc2c1C(=O)O	2%	-10%	-2%	50
NS(=O)(=O)c1ccc(NNC(=O)c2ccccc2)cc1	/	/	2%	/
COc1ccc(N2C=C3C(=O)C(C)(OC(=O)CCc4ccccc4)C(=O)C=C3C=C2c2ccc(C#N)cc2)cc1 (stereo not given)	-6%	3%[13.5 µM]	20µM*!	/
C#CCOc1ccccc1C(N)=O	/	/	-4%	/
COCc1cc(Sc2ccc(Cl)cc2)nc(C)n1	/	7%	-2%	/
O=C(NC1CCCCC1)C1CCN(S(=O)(=O)c2cccc3nsnc23)CC1	0%	23%	7%	-11
SMILES	HPGD block	ALDH1A1 inh	JMJD2E inh	PNC assembly inh
COc1ccc(-c2nnc3sc(C(C)N4C(=O)c5ccccc5C4=O)nn23)cc1 (stereo not given)	7.1µM*	-2%	-6%	-18
COc1ccc(Cc2noc(CN(C)CC3(N4CCOCC4)CCCCC3)n2)cc1OC	/	2%	-10%	/
NC(C(=O)O)c1cc(O)c(Cl)c(O)c1 (stereo not given)	/	14%	/	/
CCCCC1=CC2=CC(=O)C(C)(OC(=O)CC)C(=O)C2=CN1CCN1CCOCC1 (stereo not given)	-16%	11%[13.5 µM]	?	/
O=C(CSc1nnc(NC(=O)c2ccccc2Cl)s1)Nc1ccc2c(c1)oc1ccccc12	-6%	18µM*	15%	-23
CC(=O)Nc1ccc(OC(=O)c2ccc(Br)c([N+](=O)[O-])c2)cc1	/	1%	-10%	/
CCC(=O)Nc1cc(C)c(NC(=O)c2ccco2)cn1	-7%	?	-10%	1
Cn1cccc1Cc1nnc(SCC(=O)Nc2ccc3c(c2)OCO3)n1CCc1ccccc1	-4%	?	-15%	?
CC(C)(C)NC(=O)c1ccc2nsnc2c1	-18%	4%	-4%	-110*
O=C1NC(=S)/C(=C\c2ccc(-c3ccccc3Cl)o2)S1	16µM*	?	-24%	16
S=c1[nH]nc(CSCc2ccccc2Cl)n1-c1ccccc1	?	4.5µM*	-5%	-8
COc1ccc(Cl)cc1C(=O)NNC(=S)NC(=O)c1cc(-c2ccccc2)nc2ccccc12	?	32µM*	5%	53
[O][C@H]1[C@@H](O)[C@@H](CO)O[C@@H](O[C@@H]2[C@@H]3OC[C@H]2O[C@H](O[C@@H]2[C@@H](O)[C@H](C[C@@H]4[C@@H]5OC[C@H]4O[CH][C@@H]5O)O[C@H](CO)[C@@H]2OS(=O)(=O)O)[C@@H]3OS(=O)(=O)O)[C@@H]1O	-6%	6%	/	/
